Source: PubChem BioAssay (NCI)
Values joined by “and” are separate entries in the source; they are usually repeats but may differ in a detail not shown here. Equal entries are not always repeated. The panel holds about 83,000 compounds, 20% with a hit somewhere; the sample as a whole holds those more often.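 How to read the values: 0–100, growth inhibition (40 = 60% inhibited); 0, no net growth; -100 to 0, cell death (-40 = 40% of starting cells died; -100 = all dead).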 Active and inactive are the calls of the source. The calls were made as follows: active = growth percent below 10; inactive = the rest.

Test system: HL-60(TB) leukemia
Assay: NCI-60 one-dose screen, 48 h (100 = growth as untreated, 0 = no growth, -100 = all killed)
Conditions: 10 µM unless noted

SMILES | growth
CC(=O)[C@@H]1CC[C@]2(C(N)=O)CC[C@]3(C)[C@H](CC[C@@H]4[C@@]5(C)CCC(=O)C(C)(C)[C@@H]5CC[C@]43C)[C@@H]12 | 89.7% (inactive)
CCN(CC)c1ccc2c(cc1=O)[C@@H](NC(C)=O)CCc1cc(OC)c(OC)c(OC)c1-2 | -56.8% (active)
Nc1c(C(=O)Nc2ccc(Cl)cc2)cc(-c2nc3ccccc3s2)c(=O)n1NS(=O)(=O)c1ccc(Cl)cc1 | 100% (inactive)
CCOC(=O)c1cc(CC)sc1NC(=O)CC(C)=O | 51.4% (inactive)
CCOc1ccc(Nc2nc(-c3c(C)nc4ncccn34)cs2)cc1 | -34.1% (active)
CC(=O)N1C(=S)NC(=O)C1Cn1c(-c2ccccc2)nc2ccccc21 (stereo not given) | 98.9% (inactive)
COC(=O)c1ccc2c(c1)nc(-c1cc3ccccc3[nH]c1=O)n2-c1cc(C(C)(C)C)[nH]n1 | -16.9% (active)
CC(C)[C@@H]1CC[C@@H]2[C@@H]1[C@H](OC(=O)/C=C/c1ccccc1)[C@]1(C(C)C)C[C@@H](OC(=O)CO)[C@@]2(C)O1 | 84.6% (inactive)
O=C1c2ccccc2C(=O)c2c1ccc(C(Br)Br)c2Cl | -9.24% (active)
CCOC(=O)c1sc(Nc2ccc(Cl)cc2)nc1C | 27.2% (inactive)
O=C(CSc1nc2sc3c(c2c(=O)n1-c1ccccc1)CCCCC3)N/N=C/c1ccc(F)cc1 | 110% (inactive)
CCOC(=O)C1CCCN1C(=O)C1(NC(C)=O)CCCC1 (stereo not given) | 98.4% (inactive)
CCC(=O)N1C/C(=C/c2ccc(Cl)cc2)C(=O)/C(=C/c2ccc(Cl)cc2)C1 | 4.88% (active)
Cc1[nH]c2ccc(F)cc2c1CCNC(=O)C1CCN(C(=O)c2ccccc2)C1 (stereo not given) | 107% [25 µM] (inactive)
CCOC(=O)C(CCC#N)(CCC#N)C(=O)OCC | 103% (inactive)
CCCCCN1C=C/C(=C\C(=O)N(C)c2ccc(Br)cc2)c2ccccc21 | 98.2% (inactive)
CC[C@@H]1NC(=O)[C@@H]2CCCCN2C(=O)[C@@H]2CCCN2C(=O)[C@@H](NC(=O)[C@H](Cc2cc(F)cc(F)c2)NC(=O)Nc2ccc(C3CC3)cc2F)[C@H](C)OC(=O)[C@@H]2C[C@@H](C)CN2C1=O | 5.69% (active)
CCC1S/C(=N\N=C(/C)c2ccc[nH]2)N(c2ccccc2)C1=O (stereo not given) | -63.7% (active)
O=C(Nc1cc(C(F)(F)F)cc(C(F)(F)F)c1)c1cc(Cl)ccc1O | -24.6% (active) and -49% (active)
O=C1C(=O)c2ccccc2C(O)=C1CCCc1ccc(C2CCCCCC2)cc1 | 45.6% (inactive)

SMILES | growth
COc1ccc2nc3cc(Cl)ccc3c(N)c2c1 | -71.6% (active)
COc1ccc(-c2cc(-c3ccc(Cl)cc3)nc(SCCCCCCC(=O)NO)n2)cc1OC | 19% (inactive)
Cc1ccc(Nc2cc(N)nc(N)n2)cc1Cl | 98.7% (inactive)
OCCNc1nc(NCCO)nc(Nc2ccc(C3=NN(c4ccc(Cl)cc4)C(c4ccc(Cl)cc4)C3)cc2)n1 (stereo not given) | 46.2% (inactive)
O=S(=O)(Nc1ccc(F)c(Cl)c1)c1ccc(-c2cnc(C3CC3)o2)cc1 | 8.62% (active)
CCCCN[C@H]1CC[C@@]2(C)[C@@H](CC[C@@]3(C)[C@H]2[C@H](O)C[C@H]2/C(=C(\CCC=C(C)C)C(=O)OC)[C@@H](OC(C)=O)C[C@@]23C)[C@@H]1C | 0.474% (active)
O=C(CSc1nc2sc3c(c2c(=O)n1Cc1ccccc1)CCCC3)N1CCN(c2ccccc2)CC1 | 90.3% (inactive)
CCOC(C)(c1ccc(Cl)cc1)C1CCNCC1 (stereo not given) | 86.1% (inactive)
CN1C(=O)NC(c2ccc(Cl)cc2)(c2ccc(Cl)cc2)C1=O | 78.2% (inactive)
O=[N+]([O-])C=C(c1ccccc1)c1ccccc1 | 60.2% (inactive)
Cc1cccc(NC2=C(C#N)C(=O)NC3(CCCC3)S2)c1 | 89.7% (inactive)
OC(c1ccccc1)C(NC(Cc1ccccc1)c1ccccc1)c1ccccc1 (stereo not given) | 112% (inactive)
O=c1c2c([nH]c3ccccc13)CCCC2 | 97.6% (inactive) and 5.42% (active)
C#CCOc1ccc2ncnc(Nc3cccc(NC(=O)C=C)c3)c2c1 | 63.1% (inactive)
COc1ccc(C(=O)c2cc(OC)c3c(c2)OCO3)cc1O | 13.4% (inactive)
CC(=O)Oc1c(C)c(C)c2c(c1C)CCC(C)(CC(=O)OCCCCCCCCCCC[P+](c1ccccc1)(c1ccccc1)c1ccccc1)O2 (stereo not given) | -34.8% (active)
N#CCN1C(=O)C2C3=C(CCCC3)SC2N=C1CN1CCCC1 (stereo not given) | 66.3% (inactive)
Cc1nn(-c2ccc(Cl)cc2)c(=O)n1CCn1cnc2ccccc21 | 102% (inactive)
CC(C)CCNC(=O)Cn1cccc(NC(=O)OCc2ccccc2)c1=O | 103% (inactive)
COc1ccc2c(c1)C1(C(=O)N2)C(C#N)=C(c2ccccc2)Nc2c1c(-c1ccccc1)nn2-c1ccccc1 (stereo not given) | 3.96% (active)
